# Source: PubChem BioAssay (National Center for Advancing Translational Sciences (NCATS))
# HepG2 tox = kills HepG2 cells in TGF-b inhibitor counter-screen; HepG2 CAGA-GFP viability, ATP luminescence, 18 h; Potency, µM (top dose mostly 46.1 µM), for the others: top-dose activity change, negative = cytotoxicity, hits mostly cytotoxic; 410,000 tested, 0.76% active
#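 CellTiter-Glo luminescence gave cytotoxicity after 18 hours at 37 degrees C. The cells were HepG2 CAGA-GFP in 1% FBS DMEM, stimulated with 500 pg/mL TGF-beta after compound addition. %Activity was normalised to no-cell wells (complete cell-killing) and DMSO (no toxicity), and curves were fitted and classified.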
# VP16 counter = Gal4-VP16 reporter inhibition counter-screen; Drosophila S2 Gal4-VP16 UAS-luciferase, luminescence, 20 h; AID 2546; Potency, µM (doses to about 53.6 µM), for the others: at the highest dose activity, negative = inhibition, most hits filed as inhibitors; 310,000 tested, 3.5% active;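 also: Gal4-VP16 expression switched on by copper sulfate through the metallothionein promoter; % is scaled to controls: 0 for no effect and ±100 for the full control effect; nearly all actives have a fitted effect of over 50% in size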
# S2 tox = reduces viability in counter-screen for ATXN expression inhibitors. S2 cells (HEK-293 line with an ATXN2-luciferase reporter) viability, CellTiter-Fluor protease fluorescence, 24 h. Potency, µM (top dose mostly 56.7 µM), hits mostly cytotoxic. 400,000 tested, 0.49% active; also: nearly all actives have a fitted effect of over 40% in size
# RORgamma inh = blocks mouse ROR gamma transcriptional activity | Drosophila S2 Gal4-RORgamma UAS-luciferase reporter, 20 h | AID 2551 | Potency, µM (top dose mostly 53.6 µM), for the others: at the top dose activity change, negative = inhibition, usual class: inhibitors | P51450 | 310,000 tested, 5.4% active; also: % is scaled to controls: 0 for no effect and ±100 for the full control effect; nearly all actives have a fitted effect of over 60% in size
# Target sequence (P51450 whole entry, looked up, the tested form may be a part): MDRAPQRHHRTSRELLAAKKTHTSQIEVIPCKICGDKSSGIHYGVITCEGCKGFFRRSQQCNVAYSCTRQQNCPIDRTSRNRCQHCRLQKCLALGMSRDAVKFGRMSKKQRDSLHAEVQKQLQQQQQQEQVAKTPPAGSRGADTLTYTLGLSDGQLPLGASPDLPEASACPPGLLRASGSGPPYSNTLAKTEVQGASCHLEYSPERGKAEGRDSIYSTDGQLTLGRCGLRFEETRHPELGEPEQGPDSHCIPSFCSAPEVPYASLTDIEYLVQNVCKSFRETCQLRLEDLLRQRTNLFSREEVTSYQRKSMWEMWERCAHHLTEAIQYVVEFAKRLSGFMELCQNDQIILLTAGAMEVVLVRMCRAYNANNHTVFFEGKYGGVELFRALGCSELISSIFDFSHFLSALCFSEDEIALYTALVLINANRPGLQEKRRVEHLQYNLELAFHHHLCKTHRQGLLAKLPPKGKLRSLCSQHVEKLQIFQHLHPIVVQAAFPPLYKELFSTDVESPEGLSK
#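 Drosophila Schneider cells stably carrying a metallothionein-driven Gal4 DBD–ROR gamma fusion and a UAS-Photinus luciferase reporter were exposed to compound for 1 hr, then induced with copper sulfate (700 uM final) for 20 hr at ambient temperature before luminescence reading.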
# TGFb SMAD3 inh = inhibitors of TGF-b signaling. HepG2 CAGA-GFP TGF-b/SMAD3 reporter, GFP fluorescence, 18 h; TGF-beta stimulated, 500 pg/mL final. Potency, µM (top dose mostly 46.1 µM), inactives show top-dose activity, negative = inhibition, actives largely listed as inhibitors. 410,000 tested, 1.2% active. AID 588855; also: % is scaled to controls: 0 for no effect and ±100 for the full control effect; nearly all actives have a fitted effect of over 65% in size
#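 TGF-beta reporter screen: HEPG2 CAGA-GFP, 1% FBS, 500 pg/mL TGF-beta final, 18 h; per-cell GFP summed per well; curves fitted and categorized by class.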
# ATXN2 expr inh = ATXN2 expression inhibition; HEK-293 ATXN2-luciferase reporter, luminescence, 24 h; Potency, µM (highest dose often 57 µM), for the others: at the highest dose activity change, negative = inhibition, hits mostly inhibitors; 360,000 tested, 0.72% active; AID 1745845; also: % is scaled to controls: 0 for no effect and ±100 for the full control effect; nearly all actives have a fitted effect of over 55% in size
#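 qHTS (up to 57 uM final) was run with 24 h compound exposure of reporter cells at 37 °C. Each well was multiplexed: SteadyGlo luminescence measured ATXN2-luciferase expression after a fluorogenic Gly-Phe-AFC viability readout (25 uM final).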
# Numbers without * were called inactive; i = inactive; ? = inconclusive; / = no result given; ! = not active in a repeat; [ ] = remark or other dose. The list is not random: actives were taken first. Their share in the collection is about 6.1%. Calls follow the shape of the dose curve; as a rule, active = well fitted curve in the direction sought with a large enough effect; inconclusive = small, poorly fitted or top-dose-only effect, or another doubt; inactive = no such curve, though single readings can be large; an effect the other way counts as inactive or inconclusive. Potency is read from the fitted curve at half-maximal effect.
SMILES,HepG2 tox,VP16 counter,S2 tox,RORgamma inh,TGFb SMAD3 inh,ATXN2 expr inh
Oc1c(Br)cc(Br)cc1/C=N/Nc1ccc(Cl)nn1,-18%,-17%,?,?,-5%,2.8µM*
CCCCS(=O)CC(O)CSc1nc(-c2ccc(OC)cc2)cc(-c2ccccc2)c1C#N (stereo not given),-55%,/,?,/,?,-16%
O=C(NCCN1Cc2ccccc2OC(c2ccccc2F)C1)c1cncs1 (stereo not given),/,/,i,/,/,/
c1ccc(-c2cn3nc4c(nc3n2)CCCC4)cc1,-31%,?,/,5µM*,-1%,5.6µM*
Cc1ccccc1OCc1nnc(SCC(=O)O)n1Cc1ccccc1,17%,-1%,i,-20%,17%,5%
O=S(=O)(NC1CCCc2ccccc21)c1cnc[nH]1 (stereo not given),-4%,?,i,13µM*,12%,2%
O=C(CCN1CCN(c2ccccc2)CC1)N/N=C/c1ccc(O)c(O)c1O,4%,3%,i,-1%,4%,-15%
COc1cc(-c2nc(C)cnc2C)cc2c1OCCN(C(=O)Cn1nc(-c3ccccc3)c3ccccc3c1=O)C2,/,/,i,/,/,/
COc1ccc(NC(=S)NCCc2c[nH]c3ccccc23)cc1,-10%,13µM*,i,14µM*,-4%,3%
CC(C)(C)N/N=C/c1cc(Cl)cc([N+](=O)[O-])c1O,-12%,2%,i,-10%,-11%,-1%
COc1cc(O)c2c(c1)C1OC1C[C@H](O)[C@H](O)C(=O)C=CC[C@H](C)OC2=O (stereo not given in full),/,/,/,/,/,6.9µM*
Cc1cccc(C(=O)Nc2ccnc(-c3cccnc3)n2)c1,3%,-8%,i,-7%,-6%,-31%
Cc1nn(-c2ccccc2)c(Cl)c1CN(C(=O)CCl)c1ccc(Cl)cc1,7.9µM*,?,11µM*,-7%[10 µM],10µM*,14µM*
O=C(c1ccc(Cl)cc1)c1ccc(OCC(=O)N2CCOCC2)cc1,-19%,11µM*,i,?,10%,3%
C[C@H](NCc1ccccc1)c1ccccc1,/,3%,/,2%,/,/
O=c1c2cc3c(nc2[nH]c(=S)n1-c1ccccc1)CCCC3,-7%,?,i,2.5µM*,-4%,3%
CCOc1ccc(Cc2cc([C@@H]3O[C@H](CO)[C@@H](O)[C@H](O)[C@@H]3O)ccc2Cl)cc1,/,/,/,/,/,0%
Cc1ccc(-n2c(-c3ccc(Br)cc3)n[nH]c2=S)c(C)c1,-56%,/,i,/,-21%,/
NC(=O)NO,-2%,-2%,i,-5%,-7%,7.7µM*!
Cc1ccc(Cc2nc3ccccc3[nH]2)cc1,-3%,-2%,i,1%,1%,29%
COc1ccc(-c2n[nH]c(C)c2-c2ccc(Cl)cc2)c(O)c1OC,18µM*,7.1µM*,i,7.1µM*,-7%,-13%
Cc1ccc(NC(=O)CN(C)S(=O)(=O)c2cccs2)cc1F,-1%,-20%,i,?,0%,44%
CCN(CC)Cc1nc2c(c(=O)[nH]1)C1(CCCC1)Cc1ccccc1-2,-4%,11µM*,i,2.8µM*,-3%,-14%
NNc1nc(Nc2ccc([N+](=O)[O-])cc2)nc(N2CCCCCC2)n1,-35%,16µM*,i,?,?,/
CCC(C)(C)NC(=O)c1ccc(Sc2nncn2C)c([N+](=O)[O-])c1,3%,-9%,i,-19%,3%,-24%
SMILES,HepG2 tox,VP16 counter,S2 tox,RORgamma inh,TGFb SMAD3 inh,ATXN2 expr inh
CC(Oc1ccccc1Br)C(=O)N1CCc2ccccc21 (stereo not given),-9%,3%,i,14µM*,3%,22%
O=C(NCCN1Cc2ccccc2OC(c2ccccc2F)C1)c1ccco1 (stereo not given),/,/,i,/,/,/
CCN(CC)c1ccc(C(=O)NCc2nc3cccnc3n2Cc2ccc(C)cc2)cc1,-30%,/,/,/,?,/
COc1ccc(CCNC(=O)c2ccc3c(c2)nc2n3CCOC2)cc1OC,12%,/,/,/,-21%,/
Cc1cccc(C)c1NC(=O)C(=O)NCC(c1cccnc1)N1CCc2ccccc21 (stereo not given),-19%,/,/,/,-14%,/
CC1CCCC2(C1)NC(=S)N(c1ccccc1)N2 (stereo not given),5%,-9%,?,13µM*,11%,?
Cc1cccc(N2CCN(C(=O)CCS(=O)(=O)c3ccc4c(c3)CC(=O)N4C)CC2C)c1 (stereo not given),-1%,/,i,/,-12%,-1%
COC(=O)/C=C\c1cc(O)ccc1O,/,11µM*,/,14µM*,/,/
CCN1CCCC1CNC(=O)c1cnn(-c2nccc(-c3ccccc3OC)n2)c1-c1ccco1 (stereo not given),/,/,i,/,/,/
CCOC(=O)c1ccc(N2C(=O)c3n[nH]c(-c4ccco4)c3C2c2ccc(O)c(OCC)c2)cc1 (stereo not given),-61%,/,?,/,16µM*,?
COc1ccc(-n2cc(-c3ccccc3)[nH]c2=S)cc1,-8%,3.5µM*,i,2.2µM*,-1%,47%
COc1ccccc1C(=O)NCc1n[nH]c(=S)n1Cc1ccccc1,-2%,1%,i,?,?,/
CCCN(Cc1ccccc1)C(=S)Nc1ccc(C(C)=O)cc1,0%,10µM*,i,4.5µM*,12%,33%
CCOc1ccc(C(=O)OCc2cc(=O)n3nc(C(C)C)sc3n2)cc1,-20%,/,i,/,?,-2%
Cc1ccc(/C=N/NC(=O)C(C)Oc2cccc3ccccc23)o1 (stereo not given),0%,?,i,16µM*,-11%,7%
CCC[C@@H](C=O)NC(=O)[C@H](CC(C)C)NC(=O)[C@H](CC(C)C)NC(=O)OCc1ccccc1,/,/,/,/,/,1.5µM*
O=C1NC(O)CCN1[C@@H]1O[C@H](CO)[C@H](O)[C@H]1O (stereo not given in full),/,/,/,/,/,0%
COc1ccc(NC(=O)c2sc3nc(-c4cc5ccc(OC)cc5oc4=O)[nH]c(=O)c3c2C)cc1,13%,/,/,/,45%,/
CC(C)CCNC(=O)C(CC(C)C)NC(=O)C1OC1C(=O)O (stereo not given),/,-1%,/,3%,/,/
Cc1cc(C)cc(N(CC(=O)NC2CCCCC2)C(=O)CCCC(=O)Nc2ccccn2)c1,11µM*,-26%,i,-3%,-16%,-10%
